# About 7,900 targets were measured; listed, in parts, are those with a hit and a random draw of the rest. About 0.6% of all pairs of compound and target were hits. Unmarked numbers belong to inactive results.
# Experiments:
# Test in all cases: log2 fold change, soluble protein after heating vs DMSO (PISA); higher = thermal stabilisation; K562 cells, 10 uM, 30 min; active = over 0.2 and 3.5 SD of the protein, either way, in both replicates (recomputed)
# [1] = compound: CS(=O)(=O)c1ccc(-c2cnc(N)c(C(=O)Nc3ccccc3)n2)cc1
# Method in brief: (§1)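 Thermal stability values are relative to control samples and come from duplicates. They are expressed as log2 fold changes. For measurement, K562 cells (2×10^6 cells/mL) received 10 μM compound for 30 min, and aliquots were heated for 3 min over 48°C-58°C, pooled, and extracted at 4°C in PBS with 0.5% NP-40. Soluble protein, the supernatant after 21,000xg for 90 min, was quantified by TMTpro 16plex LC-MS/MS with equalised channel sums.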
# tipifarnib = compound: Cn1cncc1[C@@](N)(c1ccc(Cl)cc1)c1ccc2c(c1)c(-c1cccc(Cl)c1)cc(=O)n2C [tipifarnib]
# Method in brief: as §1
# crizotinib = compound: C[C@@H](Oc1cc(-c2cnn(C3CCNCC3)c2)cnc1N)c1c(Cl)ccc(F)c1Cl [crizotinib]
# Method in brief: as §1
# [2] = compound: C[C@@H]1COCCN1C2=NC(=NC(=C2)C3(CC3)S(=O)(=O)C)C4=C5C=CNC5=CC=C4
# Method in brief: as §1
# [3] = compound: C[C@H](C1=CC=C(C=C1)C(=O)NC2=C3C=CNC3=NC=C2)N
# Method in brief: as §1
# duvelisib = compound: C[C@H](Nc1ncnc2nc[nH]c12)c1cc2cccc(Cl)c2c(=O)n1-c1ccccc1 [duvelisib]
# Method in brief: as §1
# tozasertib = compound: Cc1cc(Nc2cc(N3CCN(C)CC3)nc(Sc3ccc(NC(=O)C4CC4)cc3)n2)n[nH]1 [tozasertib]
# Method in brief: as §1
# [4] = compound: Cc1cc(SCc2sc(-c3ccc(C(F)(F)F)cc3)nc2C)ccc1OCC(=O)O
# Method in brief: as §1
# doramapimod = compound: Cc1ccc(-n2nc(C(C)(C)C)cc2NC(=O)Nc2ccc(OCCN3CCOCC3)c3ccccc23)cc1 [doramapimod]
# Method in brief: as §1
# ispinesib = compound: Cc1ccc(C(=O)N(CCCN)[C@@H](c2nc3cc(Cl)ccc3c(=O)n2Cc2ccccc2)C(C)C)cc1 [ispinesib]
# Method in brief: as §1
# nilotinib = compound: Cc1cn(-c2cc(NC(=O)c3ccc(C)c(Nc4nccc(-c5cccnc5)n4)c3)cc(C(F)(F)F)c2)cn1 [nilotinib]
# Method in brief: as §1
# [5] = compound: Cc1nc(Nc2n[nH]c3c2CN(C(=O)N[C@H](CN(C)C)c2ccccc2)C3(C)C)c2sccc2n1
# Method in brief: as §1
# dasatinib = compound: Cc1nc(Nc2ncc(C(=O)Nc3c(C)cccc3Cl)s2)cc(N2CCN(CCO)CC2)n1 [dasatinib]
# Method in brief: as §1
# [6] = compound: Cc1ncc(-c2ccnc(Nc3ccc(S(C)(=O)=O)cc3)n2)n1C(C)C
# Method in brief: as §1
# [7] = compound: Cn1cc(-c2ccc3c(c2)CCN3C(=O)Cc2cccc(C(F)(F)F)c2)c2c(N)ncnc21
# Method in brief: as §1
# [8] = compound: Cn1cc(-c2ccc3nnc(C(F)(F)c4ccc5ncccc5c4)n3n2)cn1
# Method in brief: as §1
# mubritinib = compound: FC(F)(F)c1ccc(/C=C/c2nc(COc3ccc(CCCCn4ccnn4)cc3)co2)cc1 [mubritinib]
# Method in brief: as §1
# gandotinib = compound: Cc1cc(Nc2cc(CN3CCOCC3)c3nc(C)c(Cc4ccc(Cl)cc4F)n3n2)n[nH]1 [gandotinib]
# Method in brief: as §1
# bafetinib = compound: Cc1ccc(NC(=O)c2ccc(CN3CC[C@H](N(C)C)C3)c(C(F)(F)F)c2)cc1Nc1nccc(-c2cncnc2)n1 [bafetinib]
# Method in brief: as §1
# [9] = compound: Cc1cccc(CC(=O)N2CCc3c2ccc(-c2cn(C)c4ncnc(N)c24)c3F)n1
# Method in brief: as §1
# Sequence of UniProt Q92686 (Q92686 whole entry, looked up): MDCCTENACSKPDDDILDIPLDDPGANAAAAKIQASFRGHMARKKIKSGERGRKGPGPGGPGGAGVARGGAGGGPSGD
# Sequence of UniProt Q8N573 (Q8N573 whole entry, looked up): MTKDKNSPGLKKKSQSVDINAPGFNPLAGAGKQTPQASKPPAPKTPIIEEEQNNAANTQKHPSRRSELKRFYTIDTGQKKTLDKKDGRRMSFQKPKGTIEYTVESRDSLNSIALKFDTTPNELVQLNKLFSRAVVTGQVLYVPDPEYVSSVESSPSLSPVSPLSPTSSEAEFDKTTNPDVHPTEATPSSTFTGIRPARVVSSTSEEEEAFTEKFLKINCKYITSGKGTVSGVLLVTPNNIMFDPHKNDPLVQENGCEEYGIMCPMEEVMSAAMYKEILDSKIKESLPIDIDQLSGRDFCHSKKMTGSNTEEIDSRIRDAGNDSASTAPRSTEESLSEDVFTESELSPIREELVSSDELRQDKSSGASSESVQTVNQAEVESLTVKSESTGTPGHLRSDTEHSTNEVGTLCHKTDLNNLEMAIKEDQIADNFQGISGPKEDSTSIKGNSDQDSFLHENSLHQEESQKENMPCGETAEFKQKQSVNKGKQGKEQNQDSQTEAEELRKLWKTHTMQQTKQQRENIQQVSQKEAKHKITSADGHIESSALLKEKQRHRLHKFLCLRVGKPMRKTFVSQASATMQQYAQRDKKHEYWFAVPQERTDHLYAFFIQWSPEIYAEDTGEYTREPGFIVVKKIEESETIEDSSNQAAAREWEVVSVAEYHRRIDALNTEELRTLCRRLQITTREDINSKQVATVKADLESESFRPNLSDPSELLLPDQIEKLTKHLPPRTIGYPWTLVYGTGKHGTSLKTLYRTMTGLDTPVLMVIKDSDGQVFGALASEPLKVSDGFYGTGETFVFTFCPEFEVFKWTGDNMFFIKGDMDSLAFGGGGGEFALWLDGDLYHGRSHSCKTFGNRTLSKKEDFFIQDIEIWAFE
# Sequence of UniProt Q70IA6 (Q70IA6 whole entry, looked up): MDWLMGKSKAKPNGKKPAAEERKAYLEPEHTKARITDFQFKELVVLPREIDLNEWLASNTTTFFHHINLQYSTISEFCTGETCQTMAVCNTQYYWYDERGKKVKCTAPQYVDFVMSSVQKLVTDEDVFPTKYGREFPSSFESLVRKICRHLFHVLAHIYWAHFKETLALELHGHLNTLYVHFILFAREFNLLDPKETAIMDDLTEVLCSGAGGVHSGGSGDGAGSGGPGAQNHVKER
# Sequence of UniProt Q8WZ82 (Q8WZ82 whole entry, looked up): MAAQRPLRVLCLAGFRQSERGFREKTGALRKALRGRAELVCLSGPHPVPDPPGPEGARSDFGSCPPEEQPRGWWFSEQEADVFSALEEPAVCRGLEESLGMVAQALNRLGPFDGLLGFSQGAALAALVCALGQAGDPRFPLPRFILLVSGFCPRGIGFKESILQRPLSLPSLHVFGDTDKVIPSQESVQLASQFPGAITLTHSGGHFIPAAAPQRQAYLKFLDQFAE
# Sequence of UniProt Q69YL0 (Q69YL0 whole entry, looked up): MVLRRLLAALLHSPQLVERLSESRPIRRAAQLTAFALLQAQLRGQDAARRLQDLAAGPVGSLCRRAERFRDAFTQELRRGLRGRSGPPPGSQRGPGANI
# Sequence of UniProt P03891 (P03891 whole entry, looked up): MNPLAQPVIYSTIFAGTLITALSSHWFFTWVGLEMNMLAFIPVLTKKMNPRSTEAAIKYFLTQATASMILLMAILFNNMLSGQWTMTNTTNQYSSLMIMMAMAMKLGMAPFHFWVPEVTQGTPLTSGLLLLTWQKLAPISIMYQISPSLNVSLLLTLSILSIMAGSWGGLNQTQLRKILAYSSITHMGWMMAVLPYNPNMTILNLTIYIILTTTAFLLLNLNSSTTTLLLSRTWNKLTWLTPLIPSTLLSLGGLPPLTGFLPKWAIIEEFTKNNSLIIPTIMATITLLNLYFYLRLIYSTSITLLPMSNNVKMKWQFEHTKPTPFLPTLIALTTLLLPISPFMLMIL
# Sequence of UniProt Q9H6N6 (Q9H6N6 whole entry, looked up): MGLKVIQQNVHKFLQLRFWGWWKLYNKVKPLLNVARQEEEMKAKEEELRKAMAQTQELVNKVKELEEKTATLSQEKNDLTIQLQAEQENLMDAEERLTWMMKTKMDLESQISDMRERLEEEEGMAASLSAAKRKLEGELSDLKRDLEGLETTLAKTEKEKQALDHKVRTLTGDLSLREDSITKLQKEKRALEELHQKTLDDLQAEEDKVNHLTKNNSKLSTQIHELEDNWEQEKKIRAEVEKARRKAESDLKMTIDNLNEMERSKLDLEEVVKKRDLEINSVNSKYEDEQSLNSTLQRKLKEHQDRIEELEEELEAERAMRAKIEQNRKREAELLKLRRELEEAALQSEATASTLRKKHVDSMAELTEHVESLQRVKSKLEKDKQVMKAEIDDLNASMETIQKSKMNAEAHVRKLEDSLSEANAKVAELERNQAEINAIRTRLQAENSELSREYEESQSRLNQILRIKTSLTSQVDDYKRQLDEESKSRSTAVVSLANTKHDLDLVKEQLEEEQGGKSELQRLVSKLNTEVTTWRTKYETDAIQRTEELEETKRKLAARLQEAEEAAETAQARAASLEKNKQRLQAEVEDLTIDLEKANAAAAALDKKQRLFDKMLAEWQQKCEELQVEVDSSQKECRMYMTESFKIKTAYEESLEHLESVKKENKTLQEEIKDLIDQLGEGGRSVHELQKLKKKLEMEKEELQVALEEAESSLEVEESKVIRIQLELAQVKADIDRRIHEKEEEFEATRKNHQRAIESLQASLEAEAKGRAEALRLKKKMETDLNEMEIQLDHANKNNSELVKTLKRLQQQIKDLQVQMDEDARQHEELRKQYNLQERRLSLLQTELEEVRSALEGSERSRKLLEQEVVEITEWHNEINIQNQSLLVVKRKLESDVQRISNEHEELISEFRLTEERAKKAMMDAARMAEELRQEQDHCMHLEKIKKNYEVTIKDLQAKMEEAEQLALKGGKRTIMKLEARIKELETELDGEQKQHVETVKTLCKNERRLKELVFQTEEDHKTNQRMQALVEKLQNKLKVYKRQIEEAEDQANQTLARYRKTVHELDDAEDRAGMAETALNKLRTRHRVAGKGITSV
# Sequence of NA, A0A494C071 (A0A494C071 whole entry, looked up): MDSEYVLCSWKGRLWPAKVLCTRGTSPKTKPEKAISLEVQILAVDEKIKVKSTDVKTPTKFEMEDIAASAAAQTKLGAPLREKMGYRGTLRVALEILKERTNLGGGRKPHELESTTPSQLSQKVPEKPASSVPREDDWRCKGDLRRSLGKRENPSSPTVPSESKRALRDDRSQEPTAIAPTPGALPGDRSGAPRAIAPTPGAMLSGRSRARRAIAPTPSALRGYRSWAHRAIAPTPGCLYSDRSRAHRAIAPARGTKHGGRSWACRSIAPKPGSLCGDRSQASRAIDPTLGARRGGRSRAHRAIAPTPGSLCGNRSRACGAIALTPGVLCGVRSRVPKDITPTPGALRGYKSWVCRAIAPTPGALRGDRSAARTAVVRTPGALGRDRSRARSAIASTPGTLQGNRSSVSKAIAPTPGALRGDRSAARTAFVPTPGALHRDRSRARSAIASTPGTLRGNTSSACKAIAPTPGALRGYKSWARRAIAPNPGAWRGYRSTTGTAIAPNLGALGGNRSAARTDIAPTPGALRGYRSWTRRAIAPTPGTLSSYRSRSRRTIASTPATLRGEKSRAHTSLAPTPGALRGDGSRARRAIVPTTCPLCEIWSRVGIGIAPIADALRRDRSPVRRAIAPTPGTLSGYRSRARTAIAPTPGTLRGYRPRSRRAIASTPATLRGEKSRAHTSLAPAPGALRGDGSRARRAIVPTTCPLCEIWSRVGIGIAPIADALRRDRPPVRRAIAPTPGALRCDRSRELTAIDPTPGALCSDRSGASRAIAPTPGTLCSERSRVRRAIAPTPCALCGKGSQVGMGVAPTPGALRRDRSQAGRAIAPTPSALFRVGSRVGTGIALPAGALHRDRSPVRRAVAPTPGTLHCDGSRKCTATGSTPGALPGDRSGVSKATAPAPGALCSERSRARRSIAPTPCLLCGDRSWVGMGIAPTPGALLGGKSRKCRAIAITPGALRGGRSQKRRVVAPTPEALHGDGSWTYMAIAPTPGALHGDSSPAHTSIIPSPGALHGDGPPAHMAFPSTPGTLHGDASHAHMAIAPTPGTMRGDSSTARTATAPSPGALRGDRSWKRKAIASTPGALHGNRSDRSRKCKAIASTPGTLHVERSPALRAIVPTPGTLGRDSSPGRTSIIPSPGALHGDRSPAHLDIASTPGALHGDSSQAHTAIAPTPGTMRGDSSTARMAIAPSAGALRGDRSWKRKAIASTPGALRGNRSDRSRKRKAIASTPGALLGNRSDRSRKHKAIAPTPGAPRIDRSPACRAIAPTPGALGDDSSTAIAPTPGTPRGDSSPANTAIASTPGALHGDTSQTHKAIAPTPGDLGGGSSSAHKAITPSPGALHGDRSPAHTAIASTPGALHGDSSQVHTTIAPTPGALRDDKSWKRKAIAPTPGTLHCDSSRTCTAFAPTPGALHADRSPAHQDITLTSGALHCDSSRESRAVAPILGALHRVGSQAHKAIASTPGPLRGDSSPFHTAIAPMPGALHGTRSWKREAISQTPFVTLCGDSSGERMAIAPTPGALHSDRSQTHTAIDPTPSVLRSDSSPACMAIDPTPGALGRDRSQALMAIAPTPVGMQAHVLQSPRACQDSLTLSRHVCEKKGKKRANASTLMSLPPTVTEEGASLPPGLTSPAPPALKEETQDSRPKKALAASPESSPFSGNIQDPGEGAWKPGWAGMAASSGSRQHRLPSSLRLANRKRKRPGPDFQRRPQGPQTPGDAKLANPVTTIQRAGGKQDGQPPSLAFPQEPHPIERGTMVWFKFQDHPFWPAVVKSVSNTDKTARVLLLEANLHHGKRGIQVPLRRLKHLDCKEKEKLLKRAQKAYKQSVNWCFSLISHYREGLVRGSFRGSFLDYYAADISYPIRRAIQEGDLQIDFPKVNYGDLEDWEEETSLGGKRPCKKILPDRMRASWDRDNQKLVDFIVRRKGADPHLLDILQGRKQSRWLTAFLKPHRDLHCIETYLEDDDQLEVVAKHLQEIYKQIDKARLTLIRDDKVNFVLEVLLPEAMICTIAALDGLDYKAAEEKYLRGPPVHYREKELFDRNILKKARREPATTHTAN
Target,log2 fold change [1],log2 fold change (tipifarnib),log2 fold change (crizotinib),log2 fold change [2],log2 fold change [3],log2 fold change (duvelisib),log2 fold change (tozasertib),log2 fold change [4],log2 fold change (doramapimod),log2 fold change (ispinesib),log2 fold change (nilotinib),log2 fold change [5],log2 fold change (dasatinib),log2 fold change [6],log2 fold change [7],log2 fold change [8],log2 fold change (mubritinib),log2 fold change (gandotinib),log2 fold change (bafetinib),log2 fold change [9]
NEU3 isoform 2 (UniProt Q9UQ49),0.062,0.044,,,,,,,,,,,,,,,,,,
NUDT6 (UniProt P53370),,-0.022,0.069,0.122,0.6,0.019,-0.036,-0.094,-0.127,-0.097,-0.1,0.083,-0.005,0.08,0.426,0.05,-0.049,,,
NCBP2AS2 (UniProt Q69YL0),-0.092,-0.001,,,-0.027,0.037,-0.034,0.044,,-0.48 (active),0,0.045,-0.021,0.031,0.002,0.021,0.006,-0.064,-0.504 (active),-0.018
NMU (UniProt P48645),,0.276,0.025,-0.445,-0.026,-0.001,-0.092,0.127,-0.04,-0.186,0.011,-0.022,0.16,-0.012,-0.394,-0.11,,-0.159,-0.01,0.152
MORC2 (UniProt Q9Y6X9),,0.018,0.027,0.065,,,,,-0.042,,,,,,,,0.126,,-0.036,
MT-ND2 (UniProt P03891),,0.383,0.096,,-0.028,0.177,0.07,0.101,-0.141,0.336,-0.006,0.018,-0.459 (active),-0.171,0.279,0.11,-0.01,-0.064,0,-0.173
MYH16 (UniProt Q9H6N6),-0.33,-0.248,-0.097,,-0.012,,-0.027,,0.399,,0.061,0.062,,0.088,0.068,,-0.025,-0.279,0.482,0.303
OVCA2 (UniProt Q8WZ82),,-0.059,0.064,,,,,,-0.186,0.026,0.026,-0.326,,-0.163,,-0.003,-0.231,-0.232,0.171,0.039
MOB2 isoform 3 (UniProt Q70IA6),,0.013,,-0.166,0.044,,-0.1,,,-0.025,-0.133,-1.47 (active),,0.03,-0.069,0.056,-0.108,-0.093,0.005,-0.039
NA (UniProt B2RBV5),-0.027,0.075,,0.064,,,,,,,-0.433,0.828 (active),,-0.195,,,0.04,0,-0.005,-0.084
MOB3B (UniProt Q86TA1),,0.01,-0.078,,0.098,,-0.025,,0,,-0.168,-0.397,,0.032,0.222,,0.109,0.039,-0.023,0.034
NASP isoform 2 (UniProt P49321),,,,,,,,,,,,,,,,,-0.347,,,
"NA, A0A494C071",,,-0.887 (active),0.137,0.043,0.007,-0.152,-0.102,0.104,,0.074,0.329,0.029,-0.439,0.001,,0.094,-0.352,-1.12 (active),-0.057
OGFOD2 (UniProt Q6N063),,,0.04,0.042,-0.058,0.035,0.003,0.034,0.042,-0.032,0.004,-0.007,-0.04,-0.023,-0.011,0.132,0.092,0.278,0.009,0.171
"MTHFD1, A0A384N5Y3",0.109,-0.146,,0.117,-0.008,0.108,-0.11,0.081,,-0.082,0.239,-0.099,-0.153,-0.031,0.087,-0.008,0.107,-0.036,0.099,-0.055
NUDT1 (UniProt P36639),0.185,-0.069,,0.08,0.107,0.61,-0.057,0.017,-0.113,0.012,-0.087,0.271,-0.127,0.301,0.194,0.06,0.137,-0.167,0.129,0.052
MLH1 (UniProt P40692),,0.047,,0.042,-0.127,0,-0.124,0.094,,,,,-0.212,,0.005,,-0.073,-0.068,-0.063,0.035
MITF (UniProt O75030),0.026,,-0.137,,,,,,0.006,,-0.071,-0.07,,-0.047,,,0.084,-0.13,,0.001
NKAP (UniProt Q8N5F7),,-0.138,-0.113,-0.118,0.013,0.016,0.039,-0.034,0.042,0.001,0.059,-0.792 (active),0.086,0.015,-0.033,-0.253,-0.169,0.041,-0.016,-0.081
NRGN (UniProt Q92686),,-0.055,0.241,0.043,,,,,-0.282,0,0.004,-0.199,,-0.088,,0.074,,0.891 (active),-0.199,-0.581
NOLC1 isoform 3 (UniProt Q14978),,,,,-0.305,,,,,,,,,,-0.015,,,,,
OXR1 isoform 2 (UniProt Q8N573),,-0.019,-0.027,0.187,-0.105,0.024,0.005,0.043,0.022,-0.134,-0.028,-0.002,0,-0.094,0.15,0.099,,-0.225,,-0.009
NKTR (UniProt P30414),,0.163,,,,,,,,,,,,,,,0.167,,1.06,
NDUFA7 (UniProt M0R0N0),0.095,,,,,,,,,,,,,,,,,,-0.052,
MXRA7 isoform 3 (UniProt P84157),,0.011,,,,,,,,-0.092,,,,,,-0.078,,,,
